Compounds with a hit are over-represented: about 4.3% of the library has one in this group of screens.
ADAM10 inh – human ADAM10 inhibitors, primary screen, biochemical, QFRET, HTS | inhibition, % at 7 µM | recombinant ADAM10, EDANS/DABCYL FRET peptide cleavage, 3 h | Disintegrin and metalloproteinase domain-containing protein 10 (Homo sapiens), O14672 | actives 0.62% (n = 370,000);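 active = inhibition above a per-campaign cutoff equal to the mean of compounds falling between control-based bounds plus 3 SD, cut at about 20% in these data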
Target sequence (O14672 214-748 limits assumed): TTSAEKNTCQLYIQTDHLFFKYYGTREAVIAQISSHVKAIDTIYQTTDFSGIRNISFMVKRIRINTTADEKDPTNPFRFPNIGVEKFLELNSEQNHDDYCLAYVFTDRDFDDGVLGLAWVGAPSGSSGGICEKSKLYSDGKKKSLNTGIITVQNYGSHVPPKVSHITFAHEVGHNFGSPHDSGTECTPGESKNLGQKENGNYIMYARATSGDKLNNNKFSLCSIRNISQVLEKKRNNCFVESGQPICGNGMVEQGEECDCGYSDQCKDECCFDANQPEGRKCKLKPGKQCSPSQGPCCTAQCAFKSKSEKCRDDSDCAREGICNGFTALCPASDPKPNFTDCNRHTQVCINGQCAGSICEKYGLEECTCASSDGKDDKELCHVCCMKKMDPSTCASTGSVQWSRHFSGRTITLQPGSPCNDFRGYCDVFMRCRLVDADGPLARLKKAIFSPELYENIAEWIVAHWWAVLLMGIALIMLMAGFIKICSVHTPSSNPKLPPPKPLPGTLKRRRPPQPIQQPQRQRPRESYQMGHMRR
FAS-TE inh – FAS thioesterase domain inhibitors, primary screen, biochemical, fluorescence intensity, uHTS; Fatty acid synthase (Homo sapiens), P49327; actives 0.67% (n = 360,000); AID 602261, 2012; recombinant FAS-TE, OMFH fluorogenic substrate, fluorescence endpoint; inhibition, % at 15 µM;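 active = compounds whose normalised, plate-corrected inhibition of enzyme fluorescence in the single-dose primary screen is 50% or more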
ADAM17 inh – ADAM17 inhibitors, primary screen, biochemical, QFRET | Disintegrin and metalloproteinase domain-containing protein 17 (Homo sapiens), P78536 | recombinant ADAM17, EDANS/DABCYL FRET peptide cleavage | inhibition, % at 6.95 µM | actives 0.83% (n = 370,000) | AID 720648, 2013;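 active = inhibition above the mean of compounds lying between control limits plus 3 SD, set per campaign, cut at about 8.5% in these data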
HGIII-sPLA2 inh – human group III sPLA2 inhibitors, primary screen, biochemical, QFRET, BODIPY PC-A2 liposome substrate; Group 3 secretory phospholipase A2 (Homo sapiens), Q9NZ20; QFRET BODIPY PC-A2 liposome hydrolysis, fluorescence; inhibition, % at 12.2 µM; actives 0.56% (n = 370,000);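 active = inhibition above mean plus 3 SD of compounds lying within the high and low control bounds, cut at about 19% in these data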
GRIN3A LBD mod – binders of NR3A ligand-binding domain, primary screen, biophysical, differential scanning fluorimetry, uHTS; Glutamate receptor ionotropic, NMDA 3A (GRIN3A) ligand-binding domain; actives 2.5% (n = 340,000); Tm shift relative to glycine control, % at 25 µM; NR3A LBD differential scanning fluorimetry, Tm shift; 0% = protein alone, 100% = glycine-bound protein;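 active = melting temperature shift of at least 10% of the positive control shift, at one fixed dose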
A number is an active result.

How did NC1=NC2(CCCCC2)N(c2ccc(F)cc2)C(N)=N1 do in these assays?
ADAM10 inh: inactive; FAS-TE inh: inactive; ADAM17 inh: inactive; HGIII-sPLA2 inh: inactive; GRIN3A LBD mod: 20

How did C=CCN1C(=O)[C@H](CC(=O)NCc2ccccc2)[C@@]2(C(=O)OCC)CCCC=C12 do in these assays?
ADAM10 inh: inactive; ADAM17 inh: inactive; HGIII-sPLA2 inh: inactive

What do the screens show for `Cc1noc2ncnc(Sc3ccc(Cl)cc3)c12`?
ADAM10 inh: inactive; FAS-TE inh: inactive; ADAM17 inh: inactive; HGIII-sPLA2 inh: inactive; GRIN3A LBD mod: 10

What do the screens show for `CCOc1ccc(C(=O)NC(=S)Nc2ccc(NC(=O)c3ccco3)cc2)cc1[N+](=O)[O-]`?
ADAM10 inh: inactive; FAS-TE inh: inactive; ADAM17 inh: inactive; HGIII-sPLA2 inh: inactive; GRIN3A LBD mod: 41

Results for O=C(NCc1ccccc1)c1ccc(NC(=O)c2ccco2)cc1 ?
ADAM10 inh: inactive; FAS-TE inh: inactive; ADAM17 inh: inactive; HGIII-sPLA2 inh: inactive; GRIN3A LBD mod: 19

Results for O=C(CSc1nnc(-c2cnccn2)n1-c1ccccc1)Nc1ccc2c(c1)OCCO2 ?
ADAM10 inh: inactive; ADAM17 inh: inactive; HGIII-sPLA2 inh: inactive

How did C=CCc1cccc(/C=N/NC(=O)CCC(=O)Nc2ccc(C)cc2)c1O do in these assays?
ADAM10 inh: inactive; FAS-TE inh: inactive; ADAM17 inh: inactive; HGIII-sPLA2 inh: inactive; GRIN3A LBD mod: 14

How did O=C(Nc1cccc(S(=O)(=O)Nc2ccc(Cl)cc2)c1)c1ccc(Cl)nc1 do in these assays?
ADAM10 inh: 31.4; FAS-TE inh: inactive; ADAM17 inh: inactive; HGIII-sPLA2 inh: inactive; GRIN3A LBD mod: 21.2

What do the screens show for `Cc1ccc(C(=O)N/N=C/c2ccc(OC(=O)c3ccccc3Cl)cc2)cn1`?
ADAM10 inh: inactive; FAS-TE inh: inactive; ADAM17 inh: inactive; HGIII-sPLA2 inh: inactive; GRIN3A LBD mod: 13

How did COc1cc(OC)c(NC(=O)c2cc3ccccc3cc2O)cc1Cl do in these assays?
ADAM10 inh: inactive; FAS-TE inh: inactive; ADAM17 inh: inactive; HGIII-sPLA2 inh: inactive; GRIN3A LBD mod: 26

What do the screens show for `CCOC(=O)Cc1csc(NC(=O)NC2(C(F)(F)F)Oc3cc(Cl)c(Cl)cc3O2)n1`?
ADAM10 inh: inactive; FAS-TE inh: inactive; ADAM17 inh: inactive; HGIII-sPLA2 inh: inactive; GRIN3A LBD mod: 10.7

How did Cc1cc2n(n1)C(c1c[nH]c3ccccc13)Nc1ccccc1-2 (configuration not stated) do in these assays?
FAS-TE inh: inactive; GRIN3A LBD mod: 32

Results for Cc1ccccc1CS(=O)(=O)Cc1ccc(C(=O)Nc2cccc(C)c2C)o1 ?
ADAM10 inh: inactive; ADAM17 inh: inactive; HGIII-sPLA2 inh: inactive

How did COC(=O)c1cc(S(=O)(=O)N2CCCN(C(C)=O)CC2)cn1C do in these assays?
ADAM10 inh: inactive; ADAM17 inh: inactive; HGIII-sPLA2 inh: inactive

How did Cc1ccc(-c2csc(NC(=O)Cn3cnc4c3c(=O)n(C)c(=O)n4C)n2)cc1C do in these assays?
ADAM10 inh: inactive; FAS-TE inh: inactive; ADAM17 inh: inactive; HGIII-sPLA2 inh: inactive; GRIN3A LBD mod: inactive

What do the screens show for `COc1ccc(OC)c(Nc2cc(C)c3ccccc3n2)c1`?
ADAM10 inh: inactive; FAS-TE inh: inactive; ADAM17 inh: inactive; HGIII-sPLA2 inh: inactive; GRIN3A LBD mod: inactive

How did C=CCCC(=O)N[C@H]1CC[C@@]23CCCN2C(=O)CCC[C@H]3[C@H]1CCC do in these assays?
ADAM10 inh: inactive; ADAM17 inh: inactive; HGIII-sPLA2 inh: inactive

Results for Cc1ccc(N(C)c2nc(N)nc(N)c2N=O)cc1 ?
ADAM10 inh: inactive; ADAM17 inh: inactive; HGIII-sPLA2 inh: inactive

How did N#C/C(=C\c1ccc(N2CCCCC2)c([N+](=O)[O-])c1)c1nn(-c2ccccc2)c(N)c1C#N do in these assays?
ADAM10 inh: inactive; FAS-TE inh: inactive; ADAM17 inh: inactive; HGIII-sPLA2 inh: inactive; GRIN3A LBD mod: inactive

What do the screens show for `O=C(O)c1cccnc1`?
ADAM10 inh: inactive; FAS-TE inh: inactive; ADAM17 inh: inactive; HGIII-sPLA2 inh: inactive; GRIN3A LBD mod: 14.3

How did CCC(=O)N(c1ccccc1)C1CCN(C(=O)C(Cc2ccccc2)NC(C)=O)CC1 (configuration not stated) do in these assays?
ADAM10 inh: inactive; ADAM17 inh: inactive; HGIII-sPLA2 inh: inactive

How did Cc1ccc2[nH]c(O)c(N=NC(=O)CCc3ccccc3)c2c1Br do in these assays?
ADAM10 inh: inactive; FAS-TE inh: inactive; ADAM17 inh: inactive; HGIII-sPLA2 inh: inactive; GRIN3A LBD mod: 17

What do the screens show for `Cc1ccc(-c2cc(C(=O)N/N=C/c3ccc(F)cc3)n[nH]2)o1`?
ADAM10 inh: inactive; FAS-TE inh: inactive; ADAM17 inh: inactive; HGIII-sPLA2 inh: inactive; GRIN3A LBD mod: 31.1

How did Cc1ccccc1OC(C)C(=O)NCCC1=CCCCC1 (configuration not stated) do in these assays?
ADAM10 inh: inactive; FAS-TE inh: inactive; ADAM17 inh: inactive; HGIII-sPLA2 inh: inactive; GRIN3A LBD mod: inactive

What do the screens show for `COCc1[nH]nc2c1C(c1ccc(Br)cc1)N(Cc1ccccc1)C2=O` (configuration not stated)?
ADAM10 inh: inactive; ADAM17 inh: inactive; HGIII-sPLA2 inh: inactive

What do the screens show for `CC(C)CC#Cc1ccc2c(c1)O[C@H](CN(C)C(=O)Nc1ccccc1)[C@@H](C)CN([C@H](C)CO)S2(=O)=O`?
ADAM10 inh: inactive; FAS-TE inh: inactive; ADAM17 inh: inactive; HGIII-sPLA2 inh: inactive

Results for O=C(Nc1ccc2ncccc2c1)c1cccc(Br)c1 ?
ADAM10 inh: inactive; FAS-TE inh: inactive; ADAM17 inh: inactive; HGIII-sPLA2 inh: inactive; GRIN3A LBD mod: 22.4

Results for COc1ccc(Oc2cccc3c2S(=O)(=O)N(C2CC2)C[C@@H](COCc2ccccc2)O3)cc1 ?
ADAM10 inh: inactive; ADAM17 inh: inactive; HGIII-sPLA2 inh: inactive

Results for NC(N)=NS(=O)(=O)c1ccc(NC(=S)NC(=O)/C=C/c2cccs2)cc1 ?
ADAM10 inh: inactive; FAS-TE inh: inactive; ADAM17 inh: inactive; HGIII-sPLA2 inh: inactive; GRIN3A LBD mod: 11

Results for COC(=O)[C@]12C[C@H](CC(=O)NCc3cccc4ccccc34)C(=O)N(Cc3ccco3)C1=C[C@H](C(C)C)O[C@@H]2C1CC1 ?
ADAM10 inh: inactive; ADAM17 inh: inactive; HGIII-sPLA2 inh: inactive

What do the screens show for `CCn1ncc2c(=O)c(C(=O)c3ccccc3)c[nH]c21`?
ADAM10 inh: inactive; ADAM17 inh: inactive; HGIII-sPLA2 inh: inactive

Screens (PubChem BioAssay)
